In PubChem BioAssay (EPA / NIEHS) one finds outcome data, which are given here for 25 molecules.

Results filed as inconclusive are left out. Activity calls are given as the source filed them. Rule for the calls: active = hit-call score of the fitted dose curve at least 0.9, where 1 is the maximum; inconclusive = response in the unintended direction; inactive = score below 0.9.

Read-out in the assay: ABC Transporter (ABCB11), ABCB11 (gene 8647)
The assay can be described thus: CLD_ABCB11_48hr: CellzDirect (CLD) Gene Expression Assay for ABC Transporter (ABCB11) at 48 hours (AID 2283697). As to the method:
CLD_48hr is a cell-based, multiplexed-readout assay that uses hepatocyte, a human liver primary cell, with measurements taken at 48 hours after chemical dosing in a 96-well plate.CLD_ABCB11_48hr is one of 16 assay component(s) measured or calculated from the CLD_48hr assay. It is designed to make measurements of mRNA induction, a form of inducible reporter, as detected with chemiluminescence signals by Quantitative Nuclease Protection Assay (qNPA) technology.Data from the assay component CLD_ABCB11_48hr was analyzed at the endpoint, CLD_ABCB11_48hr, in the positive analysis fitting direction relative to DMSO as the negative control and baseline of activity. Using a type of inducible reporter, gain-of-signal activity can be used to understand changes in the reporter gene as they relate to the gene ABCB11. Furthermore, this assay endpoint can be referred to as a primary readout. To generalize the intended target to other relatable targets, this assay endpoint is annotated to the transporter intended target family, where subfamily is ABC transporter.
Human hepatocyte cultures were treated daily for two consecutive days with fresh dosing solutions containing appropriate concentrations of the 320 ToxCast chemicals (chemical identities were blinded to CellzDirect and other ToxCast collaborators), vehicle control (0.2% DMSO), and positive control inducers as summarized in Table 1. Due to the large number of treatment groups and chemicals examined, the ToxCast chemicals were divided into two groups (spanning two independent cultures of hepatocytes from separate donor preparations (Hu778: ToxCast plates 1 and 2; Hu776: ToxCast plates 3 and 4). Each preparation of human hepatocyte cultures was treated with respective vehicle control, medium only control, set of six positive controls/reference chemicals for the five hepatic receptor pathways, and a subset of eight of the ToxCast chemicals (indoxacarb, pyrithiobac-sodium, norflurazon, cyhalofop-butyl, methomyl, thiram, acetochlor, and propiconazole). These replicate data, coupled with internal replicates designed within the blinded ToxCast chemical library, provided additional data to evaluate interindividual differences between hepatocyte preparations and their potential impact on chemical profiles.Cell morphology and integrity were evaluated using phase-contrast microscopy as an indicator of hepatocyte cell health (Tyson & Green, 1987). Cultures for each treatment group (i.e., media, vehicle [0.2% DMSO], positive control inducers [multiple concentrations], and the ToxCast chemicals [multiple concentrations]) were observed and cell morphology was assessed relative to vehicle control cultures at each harvest time point (0, 6, 24, or 48 h). […] Images were evaluated at the conclusion of the study to assess changes in cell integrity and account for the effects of chemical exposure on uncharacteristic changes in concentration-dependent gene expression profiles. The results from these determinations of apparent cytotoxicity were annotated (yes/no) alongside the corresponding qNPA data for reference.At the conclusion of each treatment period, hepatocyte cultures (96-well) were washed with 1 volume of HBSS, lysed by addition of 25 ul ArrayPlate lysis buffer (HTG, Tucson, AZ), and 70 ul/well of Denaturation Oil, denatured by incubation at 95C for 10 min, and frozen at approximately -70C until analysis by nuclease protection assay (qNPA) (Roberts et al., 2007). For qNPA analysis, cell lysates were thawed at 50C for approximately 30 min, qNPA probes were added, and samples were incubated at 95C for 10 min to begin the detection process by denaturing the target RNA, dissociating the duplexes and secondary structure hybridization. At the conclusion of the hybridization period, S1 nuclease reagent was added to each sample to digest all nonprotected nucleotides at 50C for 60-90 min. […]
For the molecule `COc1ccc(-c2ccccc2)cc1NNC(=O)OC(C)C`, the outcome was inactive.

On to `Nc1c(Cl)c(F)nc(OCC(=O)O)c1Cl`, for which the outcome was inactive.

With `COC(=O)NS(=O)(=O)c1ccc(N)cc1`, the molecule was classed as inactive.

Turning to `OC(c1ccc(Cl)cc1)(c1ccc(Cl)cc1)C(Cl)(Cl)Cl`, the molecule was called inactive.

As to `O=C1C2CC=CCC2C(=O)N1SC(Cl)(Cl)Cl` (stereo not given), the molecule was called inactive.

Regarding `CC(C)C1(C)N=C(c2ncccc2C(=O)O)NC1=O` (stereo not given), the molecule was called inactive.

For `CCNC(=O)NC(=O)C(C#N)=NOC`, the molecule was called inactive.

Turning to `COP(=O)(OC)O/C(C)=C/C(=O)N(C)C`, the molecule was classed as inactive.

With `N#CN=C1SCCN1Cc1ccc(Cl)nc1`, the result was inactive.

Take `CCOP(=O)(OCC)Oc1nc(Cl)c(Cl)cc1Cl`: the molecule was classed as inactive.

For the molecule `COCC(C)N(C(=O)CCl)c1c(C)csc1C` (stereo not given), the result was inactive.

Consider `COP(=S)(OC)SCn1nnc2ccccc2c1=O`, for which the result was inactive.

As to `O=c1n(Cl)c(=O)n(Cl)c(=O)n1Cl`, the molecule was classed as inactive.

For `COCc1cnc(C2=NC(C)(C(C)C)C(=O)N2)c(C(=O)O)c1` (stereo not given), the call was inactive.

On to `CO/N=C(/C1=NOCCO1)c1ccccc1Oc1ncnc(Oc2ccccc2Cl)c1F`, for which the outcome was inactive.

Turning to `COc1cc(OC)nc(NC(=O)NS(=O)(=O)c2ncccc2OCC(F)(F)F)n1`, the call was inactive.

Turning to `CS(=O)(=O)c1ccc(C(=O)C2C(=O)CCCC2=O)c([N+](=O)[O-])c1`, the outcome was inactive.

On to `Clc1nc(Cl)nc(Nc2ccccc2Cl)n1`, for which the molecule was called inactive.

`COC(=O)NC(=S)Nc1ccccc1NC(=S)NC(=O)OC`: the call was inactive.

As to `O=P(O)(O)CCCl`, the result was inactive.

Turning to `C=C(C)CN(CC)c1c([N+](=O)[O-])cc(C(F)(F)F)cc1[N+](=O)[O-]`, the molecule was classed as inactive.

For the molecule `Cc1nc(N(C)C)nc(OC(=O)N(C)C)c1C`, the call was inactive.

Take `CCOc1nc(C(Cl)(Cl)Cl)ns1`: the result was inactive.

On to `CCCC(=NOCC)C1=C(O)CC(CC(C)SCC)CC1=O` (stereo not given), for which the call was inactive.

For the molecule `O=C(O)c1c(Cl)ccc2cc(Cl)cnc12`, the outcome was inactive.
